Hits are enriched below; roughly 6.6% of the tested compounds scored in any of these assays.
KB-V1 MDR tox – KB-V1 MDR subline cytotoxicity. Potency, µM (series often up to 46.1 µM), actives largely listed as cytotoxic. 3.4% of 400,000 active. AID 1347076. KB-V1 MDR cells viability, CellTiter-Glo, 72 h; further: on the % scale 0 is the no-effect control and ±100 the full control effect; nearly all actives have a fitted effect of over 60% in size
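Cytotoxicity via CellTiter-Glo luminescence after 72 h compound exposure at 37 degrees C. Cells: drug-selected KB-V1 line, DMEM phenol-red free plus 10% FBS. Compounds tested at multiple concentrations; normalized data fitted to concentration-effect curves.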
TGFb inhibitor – inhibitors of TGF-b signaling | HepG2 CAGA-GFP TGF-b/SMAD3 reporter, GFP fluorescence, 18 h; TGF-beta stimulated, 500 pg/mL final | Potency, µM (titrated, usually from 46.1 µM), for inactives: top-dose activity, negative = inhibition, hits mostly inhibitors | 1.2% of 410,000 active | AID 588855; further: on the % scale 0 is the no-effect control and ±100 the full control effect; nearly all actives have a fitted effect of over 65% in size
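HEPG2 CAGA-GFP reporter cells (1000/well, DMEM with 1% FBS) received compounds, then recombinant TGF-beta at 500 pg/mL final for 18 hours at 37 degrees C. Per-cell GFP summed per well was normalised to unstimulated and stimulated DMSO controls before curve fitting.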
HepG2 tox-1 – kills HepG2 cells in TGF-b inhibitor counter-screen | AID 588856 | HepG2 CAGA-GFP viability, ATP luminescence, 18 h | 0.76% of 410,000 active | Potency, µM (doses to about 46.1 µM), without a hit: at the highest dose activity change, negative = cytotoxicity, hits mostly cytotoxic
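HepG2 CAGA-GFP cells (1000/well, DMEM with 1% FBS) received compound, then TGF-beta at 500 pg/mL final, and were incubated 18 hours at 37 degrees C. Viability was read by CellTiter-Glo luminescence. Media-only wells were set as complete cell-killing and DMSO as no toxicity.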
HT1080NT lethal – kills 2HG-producing HT-1080-NT fibrosarcoma cells. HT-1080-NT fibrosarcoma viability, CellTiter-Glo ATP luminescence, 48 h. Potency, µM (titrated, usually from 46.1 µM), for inactives: top-dose activity, negative = less viability, actives largely listed as cytotoxic. 1.6% of 360,000 active. AID 686970;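 further: NT is the 2HG producing partner of a matched IDH1 knockdown line; 0% = DMSO-treated cells and -100% = media-only wells without cells; nearly all actives have a fitted effect of over 55% in size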
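Fibrosarcoma NT cells, 750 per well in 5% FBS RPMI, were exposed to compound for 48 hours. Viability: CellTiter-Glo luminescence.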
KB-3-1 tox – KB-3-1 parental cell cytotoxicity. 1.4% of 400,000 active. Potency, µM (highest dose often 46.1 µM), most hits filed as cytotoxic. KB-3-1 viability, CellTiter-Glo ATP luminescence, 72 h; further: on the % scale 0 is the no-effect control and ±100 the full control effect; nearly all actives have a fitted effect of over 60% in size
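Viability of parental KB-3-1 cells, measured by CellTiter-Glo luminescence, followed a 72 h incubation at 37 °C with pinned compounds in phenol-red-free DMEM containing 10% FBS.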
HT1080 IDH1KD tx – toxicity to HT-1080 IDH1 knockdown cells (counter line); HT-1080 IDH1 knockdown viability, ATP luminescence, 48 h; Potency, µM (series often up to 46.1 µM), inactives show top-dose activity, negative = toxicity, most hits filed as cytotoxic; 2% of 360,000 active;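 further: 0% = DMSO wells and -100% = cell-free medium wells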
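Luminescent ATP read-out (CellTiter-Glo, 10 min at room temperature) after 48 h compound exposure at 37 °C gave viability of IDH1-knockdown HT-1080 cells. Activity was normalised to DMSO and cell-free wells, then fitted as concentration-response curves.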
TGFb confirm – TGF-b pathway inhibition, cherry-pick retest. HepG2 CAGA-GFP TGF-b reporter, GFP fluorescence, 18 h; cells stimulated with TGF-beta, 500 pg/mL. 63% of 1,600 active. Potency, µM (doses to about 46.1 µM), inactives show at the top dose activity, negative = inhibition, most hits filed as inhibitors. shares compounds with TGFb inhibitor. AID 720534; further: on the % scale 0 is the no-effect control and ±100 the full control effect; nearly all actives have a fitted effect of over 65% in size
HepG2 tox-2 – counter-screen for TGF-b inhibitors: cytotoxicity in HepG2 cells | shares compounds with TGFb inhibitor | HepG2 CAGA-GFP viability, ATP luminescence, 18 h; cells stimulated with TGF-beta, 500 pg/mL | Potency, µM (top dose mostly 46.1 µM), without a hit: at the highest dose activity, negative = cytotoxicity, hits mostly inhibitors | 27% of 1,600 active; further: on the % scale 0 is the no-effect control and ±100 the full control effect; nearly all actives have a fitted effect of over 70% in size
TGFb CCL64 inh – blocks TGF-b signaling in CCL64 reporter cells; CCL64 CAGA-GFP reporter, TGF-b stimulated, GFP fluorescence, 18 h; AID 720536; shares compounds with TGFb inhibitor; Potency, µM (doses to about 46.1 µM), without a hit: at the top dose activity, negative = inhibition, most hits filed as inhibitors; 41% of 1,600 active; further: nearly all actives have a fitted effect of over 65% in size
COP TGFb inh – TGF-b inhibition validated with COP promoter; Potency, µM (doses to about 46.1 µM), without a hit: top-dose activity, negative = inhibition, hits mostly inhibitors; 3% of 1,600 active; shares compounds with TGFb inhibitor; HepG2 COP-GFP TGF-b reporter, GFP fluorescence, 18 h; cells stimulated by added recombinant TGF-beta; further: nearly all actives have a fitted effect of over 70% in size
* hit, by the source's call; [ ] = dose if it differs, or a comment. The call rests on the fitted dose curve; in most records, active means well fitted curve in the direction sought with a large enough effect; inconclusive means small, poorly fitted or top-dose-only effect, or another doubt; inactive means no such curve, though single readings can be large; an effect the other way counts as inactive or inconclusive. Potency means the concentration at half of the fitted maximal effect.

`OC(CNCC(c1ccc(Cl)cc1Cl)c1c[nH]c2ccccc12)c1ccccc1` (stereo not drawn) gave KB-V1 MDR tox 23µM*, TGFb inhibitor 7.1µM*, HepG2 tox-1 -112%, HT1080NT lethal 21µM*, KB-3-1 tox inactive, HT1080 IDH1KD tx 7.3µM*, TGFb confirm inconclusive, HepG2 tox-2 16µM*, TGFb CCL64 inh inconclusive and COP TGFb inh inconclusive.
`Cc1cccc(NC(=O)CSc2nc3ccccc3nc2N2CCOCC2)c1C` gave KB-V1 MDR tox inactive, TGFb inhibitor -14%, HepG2 tox-1 -7% and KB-3-1 tox inactive.
For Cn1cc(CN(CCCN2CCOCC2)C(=S)Nc2cccc(Cl)c2)c2ccccc21 the results were KB-V1 MDR tox inactive, TGFb inhibitor inconclusive, HepG2 tox-1 2%, HT1080NT lethal inconclusive, KB-3-1 tox inactive and HT1080 IDH1KD tx inconclusive.
`COc1ccc(-c2cc(C(=O)NN)[nH]n2)cc1OC` gave KB-V1 MDR tox inactive, TGFb inhibitor -16%, HepG2 tox-1 -3%, HT1080NT lethal inconclusive, KB-3-1 tox inactive and HT1080 IDH1KD tx inconclusive.
For O=C(Nc1nc2ccc(F)cc2s1)C1CCN(S(=O)(=O)c2cc([N+](=O)[O-])ccc2Cl)CC1 the results were KB-V1 MDR tox 15µM*, TGFb inhibitor 11µM*, HepG2 tox-1 3%, HT1080NT lethal inconclusive, KB-3-1 tox 15µM*, HT1080 IDH1KD tx inconclusive, TGFb confirm 9.2µM*, HepG2 tox-2 inconclusive, TGFb CCL64 inh 9.2µM* and COP TGFb inh 28%.
CS(=O)(=O)c1ccc(C(=O)OCC(=O)N2CCc3ccccc32)cc1[N+](=O)[O-] was read as KB-V1 MDR tox inactive, TGFb inhibitor inconclusive, HepG2 tox-1 -12% and KB-3-1 tox inconclusive.
Screening O=C(Nc1ccccc1C(=O)Nc1nnc(C(F)(F)F)s1)c1ccccc1Cl returned KB-V1 MDR tox inconclusive, TGFb inhibitor 3.5µM*, HepG2 tox-1 -49%, HT1080NT lethal 10µM*, KB-3-1 tox 21µM*, HT1080 IDH1KD tx 10µM*, TGFb confirm 5.8µM*, HepG2 tox-2 4.1µM*, TGFb CCL64 inh 6.5µM* and COP TGFb inh 74%.
`Cc1ccc(C2CC(=O)N(Cc3ccccc3F)c3c2c(C)nn3-c2nc(C)cc(C)n2)cc1` (stereo not drawn) gave KB-V1 MDR tox inactive, TGFb inhibitor -12%, HepG2 tox-1 -32% and KB-3-1 tox inactive.
`COc1ccccc1-c1noc(-c2ccncc2)n1` gave KB-V1 MDR tox inactive, TGFb inhibitor -8%, HepG2 tox-1 -19%, HT1080NT lethal -12%, KB-3-1 tox inactive and HT1080 IDH1KD tx -12%.
For O=C(COC(=O)c1ccc(Cl)c(S(=O)(=O)NCc2ccccc2)c1)NC1CC1 the results were KB-V1 MDR tox inconclusive, TGFb inhibitor inconclusive, HepG2 tox-1 3%, HT1080NT lethal 8%, KB-3-1 tox inactive and HT1080 IDH1KD tx 5%.
For CC(C)(C)C(=O)N1CCN(c2ccc(NC(=O)c3ccc([N+](=O)[O-])o3)cc2)CC1 the results were KB-V1 MDR tox inconclusive, TGFb inhibitor 7.1µM*, HepG2 tox-1 -58%, HT1080NT lethal 4.1µM*, KB-3-1 tox inconclusive, HT1080 IDH1KD tx 5.2µM*, TGFb confirm 7.3µM*, HepG2 tox-2 10µM*, TGFb CCL64 inh inconclusive and COP TGFb inh 13%.
Screening CNc1c2cccc(C)c2nc2c(C(=O)NCCN(C)C)cccc12 returned KB-V1 MDR tox inconclusive, TGFb inhibitor 1.1µM*, HepG2 tox-1 -7%, HT1080NT lethal inconclusive, KB-3-1 tox 0.29µM*, HT1080 IDH1KD tx 7.3µM*, TGFb confirm 0.58µM*, HepG2 tox-2 0.52µM*, TGFb CCL64 inh 1.3µM* and COP TGFb inh 69%.
O=S1(=O)[C@H]2CC3O[C@]2(C[C@@H]3c2ccc(F)cc2)CN1Cc1ccc(Cl)cc1 was read as KB-V1 MDR tox inactive, TGFb inhibitor 7.1µM*, HepG2 tox-1 1%, HT1080NT lethal -10%, KB-3-1 tox inactive, HT1080 IDH1KD tx -1%, TGFb confirm inconclusive, HepG2 tox-2 -9%, TGFb CCL64 inh -11% and COP TGFb inh -4%.
Screening CSCCC(NS(=O)(=O)c1cccc(C(F)(F)F)c1)C(=O)Nc1ccccc1N1CCCC1 (stereo not drawn) returned KB-V1 MDR tox inconclusive, TGFb inhibitor 14µM*, HepG2 tox-1 -27%, HT1080NT lethal 2%, KB-3-1 tox inactive, HT1080 IDH1KD tx -4%, TGFb confirm 16µM*, HepG2 tox-2 -7%, TGFb CCL64 inh 16µM* and COP TGFb inh -1%.
`O=C(Nc1ccc2nc3n(c(=O)c2c1)CCCCC3)c1c(F)ccc([N+](=O)[O-])c1F` gave KB-V1 MDR tox 16µM*, TGFb inhibitor 5µM*, HepG2 tox-1 11µM*, HT1080NT lethal 9.2µM*, KB-3-1 tox 2.3µM*, HT1080 IDH1KD tx 15µM*, TGFb confirm 2.6µM*, HepG2 tox-2 2.6µM*, TGFb CCL64 inh 4.1µM* and COP TGFb inh 8.2µM*.
